According to paper PMC5515408, “Sequence-specific DNA binding by MYC/MAX to low-affinity non-E-box motifs”:
The full ranking holds about 4,500 sequences; the median of “log2 normalized fluorescence” is about -0.34, and the highest 2% start at about 3.3. Shown is part of a subset that was picked to be rich in the highest values.

Biological target: MAX:MAX (p21) (human, UniProt P61244-2 1-151)
Assay: protein-binding microarray (anti-MAX antibody); PBM: 15 mM Tris-HCl pH 7.5, 100 mM KCl, 0.075% NP40, 7.5 mM beta-mercaptoethanol, 375 ng/ul BSA, 8 ng/ul poly(dA-dT):(dA-dT), 550 ng complex, 60 min, room tempe; high values mean tight binding
Conditions: protein: recombinant; tags: 6xHis; chain copies: 2; label: 3' end of printed strand (linker) attached to glass slide; dsDNA, one strand shown
Outline: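 A custom Agilent glass array held ~5000 unique 12-nt sequences in triplicate spots, made double-stranded by primer extension. His-tagged human MYC:MAX or MAX:MAX dimers (550 ng, produced in E. coli) were applied for 60 min at room temperature in Tris-KCl buffer, pH 7.5, with NP40, BSA and poly(dA-dT) competitor. Anti-MAX and secondary antibodies detected bound protein, with scanning at 543 nm, and binding is given as log2 normalized fluorescence.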

MAX:MAX (p21), sequence (P61244 other isoform, or with tags, fused parts or gaps): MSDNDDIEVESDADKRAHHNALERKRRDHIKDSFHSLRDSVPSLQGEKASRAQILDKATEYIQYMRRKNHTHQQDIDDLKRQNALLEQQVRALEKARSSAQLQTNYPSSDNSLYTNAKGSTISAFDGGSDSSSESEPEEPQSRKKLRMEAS

Sequence | binding signal
CCGGCTCACACGAGGTTTTAATAGCTAAGATTACTATATCGACG | 3.32 log2 normalized fluorescence
CCGGCTGAGACGTGGTCTTAATAGCTAAGATTACTATATCGACG | 1.44 log2 normalized fluorescence
CCGGCTGAACCCAGGTATTAATAGCTAAGATTACTATATCGACG | -0.34 log2 normalized fluorescence
CCGGCCGACACGTGCTTTTAATAGCTAAGATTACTATATCGACG | 3.21 log2 normalized fluorescence
CCGGCTGAGGAGGCGTATTAATAGCTAAGATTACTATATCGACG | -0.734 log2 normalized fluorescence
CCGGCTGGCACGTCGGATTAATAGCTAAGATTACTATATCGACG | 1.33 log2 normalized fluorescence
CCGGCTGCCCCGTGGTATTAATAGCTAAGATTACTATATCGACG | 2.88 log2 normalized fluorescence
CCGGCTGAAAGATGGTATTAATAGCTAAGATTACTATATCGACG | -0.31 log2 normalized fluorescence
CCGGCTGACTAGGCGTATTAATAGCTAAGATTACTATATCGACG | -0.638 log2 normalized fluorescence
CCGGCCGACACATGGTTTTAATAGCTAAGATTACTATATCGACG | 3.32 log2 normalized fluorescence
CCGGCGGACTCGTGGTATTAATAGCTAAGATTACTATATCGACG | 3.3 log2 normalized fluorescence
CCGGCTGACACGTGGTCTTAATAGCTAAGATTACTATATCGACG | 3.21 log2 normalized fluorescence
CCGGCCAACACGTTGTATTAATAGCTAAGATTACTATATCGACG | 3.07 log2 normalized fluorescence
CCGGCTGACTAATGGTATTAATAGCTAAGATTACTATATCGACG | -0.355 log2 normalized fluorescence
CCGGCTGACACGTATCATTAATAGCTAAGATTACTATATCGACG | 1.42 log2 normalized fluorescence
CCGGCTGAATGACCGTATTAATAGCTAAGATTACTATATCGACG | 0.107 log2 normalized fluorescence
CCGGCGGACCCGTGGTATTAATAGCTAAGATTACTATATCGACG | 2.46 log2 normalized fluorescence
CCGGCTGACCCATGGTATTAATAGCTAAGATTACTATATCGACG | 2.08 log2 normalized fluorescence
CCGGCAGACACGTGTTATTAATAGCTAAGATTACTATATCGACG | 3.42 log2 normalized fluorescence
CCGGCTTACACGTGGTGTTAATAGCTAAGATTACTATATCGACG | 3.07 log2 normalized fluorescence
CCGGCTGACTCAAGGTATTAATAGCTAAGATTACTATATCGACG | 0.208 log2 normalized fluorescence
CCGGCTGATCTCACGTATTAATAGCTAAGATTACTATATCGACG | -0.038 log2 normalized fluorescence
CCGGCTGAGACCCTGTATTAATAGCTAAGATTACTATATCGACG | -0.583 log2 normalized fluorescence
CCGGCCGACATGTGGTGTTAATAGCTAAGATTACTATATCGACG | 3.43 log2 normalized fluorescence
CCGGCATCCACGTGGTATTAATAGCTAAGATTACTATATCGACG | 3.28 log2 normalized fluorescence
CCGGCGCACACGTGGTATTAATAGCTAAGATTACTATATCGACG | 3.29 log2 normalized fluorescence
CCGGCAGACACGTGATCTTAATAGCTAAGATTACTATATCGACG | 3.05 log2 normalized fluorescence
CCGGCTGACCGCGCGTATTAATAGCTAAGATTACTATATCGACG | 1.24 log2 normalized fluorescence
CCGGCTGACTGGATGTATTAATAGCTAAGATTACTATATCGACG | -0.202 log2 normalized fluorescence
